# Measurements as given in PubChem BioAssay AID1159580 (chemical genetic matrix, 2015).
# Where “and” joins values, the source holds several entries; their conditions need not be identical. Identical values can stand only once. Screen size: about 5,500 compounds; about 2,000 (36%) were called active. Another 18% or so got no clear call; they are omitted. Rule as the data show it: active = normalized growth mostly below about 0.91 (no sharp cut-off); inconclusive = no clear call, values can overlap the other calls; inactive = mostly above about 0.92. Some of the results follow.
# Test: chemical genetic growth profiling, strain panel (AID 1159580);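 also: tested at 20 µM; growth read once vehicle control cultures reached saturation at 30 °C; 1 = growth at the plate median or of vehicle wells; lower values mean less growth of the strain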
# Settings: S. cerevisiae deletion strains, growth OD
compound,measurement,setting,value
CC[C@@]1(O)C(=O)OCc2c1cc1n(c2=O)Cc2cc3ccccc3nc2-1,normalized growth,"locus YAL013W, strain DEP1, stronger effect = lower value",0.829 (active)
same,normalized growth,"locus YAL021C, strain ccr4, stronger effect = lower value",0.327 (active)
same,normalized growth,"locus YAL026C, strain drs2, stronger effect = lower value",0.626 (active)
same,normalized growth,"locus YAL030W, strain snc1, stronger effect = lower value",0.813 (active)
same,normalized growth,"locus YBL061C, strain skt5, stronger effect = lower value",0.859 (active)
same,normalized growth,"locus YBR009C, strain hhf1, stronger effect = lower value",0.681 (active)
same,normalized growth,"locus YBR021W, strain FUR4, stronger effect = lower value",0.889 (inactive)
same,normalized growth,"locus YBR023C, strain chs3, stronger effect = lower value",0.803 (active)
same,normalized growth,"locus YBR171W, strain sec66, stronger effect = lower value",0.949 (inactive)
same,normalized growth,"locus YBR229C, strain ROT2, stronger effect = lower value",0.982 (inactive)
same,normalized growth,"locus YBR231C, strain swc5, stronger effect = lower value",0.696 (active)
same,normalized growth,"locus YBR279W, strain paf1, stronger effect = lower value",0.98 (inactive)
same,normalized growth,"locus YCL011C, strain gbp2, stronger effect = lower value",0.577 (active)
same,normalized growth,"locus YCL016C, strain dcc1, stronger effect = lower value",0.134 (active)
same,normalized growth,"locus YCL029C, strain bik1, stronger effect = lower value",0.884 (active)
same,normalized growth,"locus YCL061C, strain MRC1, stronger effect = lower value",0.821 (active)
same,normalized growth,"locus YCL069W, strain vba3, stronger effect = lower value",0.788 (active)
same,normalized growth,"locus YCR088W, strain abp1, stronger effect = lower value",0.747 (active)
same,normalized growth,"locus YDL005C, strain med2, stronger effect = lower value",0.882 (active)
same,normalized growth,"locus YDL035C, strain GPR1, stronger effect = lower value",0.843 (active)
same,normalized growth,"locus YDL040C, strain nat1, stronger effect = lower value",0.952 (inactive)
same,normalized growth,"locus YDL074C, strain BRE1, stronger effect = lower value",0.613 (active)
same,normalized growth,"locus YDL101C, strain DUN1, stronger effect = lower value",0.654 (active)
same,normalized growth,"locus YDL134C, strain PPH21, stronger effect = lower value",0.81 (active)
same,normalized growth,"locus YDL185W, strain tfp1, stronger effect = lower value",0.782 (active)
same,normalized growth,"locus YDL192W, strain arf1, stronger effect = lower value",0.838 (active)
same,normalized growth,"locus YDR001C, strain nth1, stronger effect = lower value",0.882 (active)
same,normalized growth,"locus YDR069C, strain doa4, stronger effect = lower value",0.767 (active)
same,normalized growth,"locus YDR101C, strain arx1, stronger effect = lower value",0.897 (active)
same,normalized growth,"locus YDR137W, strain rgp1, stronger effect = lower value",0.74 (active)
same,normalized growth,"locus YDR150W, strain NUM1, stronger effect = lower value",0.998 (inactive)
same,normalized growth,"locus YDR159W, strain sac3, stronger effect = lower value",0.821 (active)
same,normalized growth,"locus YDR162C, strain NBP2, stronger effect = lower value",0.688 (active)
same,normalized growth,"locus YDR195W, strain ref2",0.538 (active)
same,normalized growth,"locus YDR297W, strain sur2, stronger effect = lower value",0.884 (active)
same,normalized growth,"locus YDR318W, strain mcm21, stronger effect = lower value",0.796 (active)
same,normalized growth,"locus YDR334W, strain swr1, stronger effect = lower value",0.786 (active)
same,normalized growth,"locus YDR335W, strain msn5, stronger effect = lower value",0.841 (active)
same,normalized growth,"locus YDR388W, stronger effect = lower value",0.793 (active)
same,normalized growth,"locus YDR392W, strain spt3, stronger effect = lower value",0.284 (active)
same,normalized growth,"locus YDR502C, strain sam2, stronger effect = lower value",0.803 (active)
same,normalized growth,"locus YEL003W, strain gim4, stronger effect = lower value",0.834 (active)
same,normalized growth,"locus YEL037C, strain rad23, stronger effect = lower value",0.851 (active)
same,normalized growth,"locus YEL061C, strain CIN8 (second series), stronger effect = lower value",0.848 (active)
same,normalized growth,"locus YEL061C, strain CIN8, stronger effect = lower value",0.947 (inactive)
same,normalized growth,"locus YER015W, strain faa2, stronger effect = lower value",0.784 (active)
same,normalized growth,"locus YER016W, strain bim1, stronger effect = lower value",0.754 (active)
same,normalized growth,"locus YER110C, stronger effect = lower value",0.944 (inactive)
same,normalized growth,"locus YER111C, strain swi4, stronger effect = lower value",0.97 (inactive)
same,normalized growth,"locus YER155C, strain BEM2 (second series), stronger effect = lower value",0.887 (inactive)
same,normalized growth,"locus YER155C, strain BEM2, stronger effect = lower value",0.837 (active)
same,normalized growth,"locus YER167W, strain BCK2, stronger effect = lower value",0.82 (active)
same,normalized growth,"locus YFR010W, strain ubp6, stronger effect = lower value",0.617 (active)
same,normalized growth,"locus YGL078C, strain dbp3, stronger effect = lower value",0.883 (active)
same,normalized growth,"locus YGL086W, strain mad1, stronger effect = lower value",0.847 (active)
same,normalized growth,"locus YGL167C, strain pmr1, stronger effect = lower value",0.95 (inactive)
same,normalized growth,"locus YGL173C, strain kem1, stronger effect = lower value",0.882 (active)
same,normalized growth,"locus YGL227W, strain vid30, stronger effect = lower value",0.894 (active)
same,normalized growth,"locus YGL240W, strain doc1, stronger effect = lower value",0.565 (active)
same,normalized growth,"locus YGL248W, strain PDE1, stronger effect = lower value",0.879 (active)
same,normalized growth,"locus YGL253W, strain hxk2, stronger effect = lower value",0.885 (active)
same,normalized growth,"locus YGR135W, strain pre9, stronger effect = lower value",0.878 (active)
same,normalized growth,"locus YGR229C, strain SMI1, stronger effect = lower value",0.384 (active)
same,normalized growth,"locus YGR252W, strain gcn5, stronger effect = lower value",0.655 (active)
same,normalized growth,"locus YHR013C, strain ard1, stronger effect = lower value",0.868 (inactive)
same,normalized growth,"locus YHR027C, strain rpn1, stronger effect = lower value",0.933 (inactive)
same,normalized growth,"locus YHR030C, strain SLT2, stronger effect = lower value",0.94 (inactive) and 0.843 (active)
same,normalized growth,"locus YHR079C, strain IRE1 (second series), stronger effect = lower value",0.801 (active)
same,normalized growth,"locus YHR079C, strain IRE1, stronger effect = lower value",0.791 (active)
same,normalized growth,"locus YHR094C, strain hxt1, stronger effect = lower value",0.941 (inactive)
same,normalized growth,"locus YHR129C, strain ARP1, stronger effect = lower value",0.801 (active)
same,normalized growth,"locus YHR142W, strain chs7, stronger effect = lower value",0.772 (active)
same,normalized growth,"locus YHR200W, strain rpn10, stronger effect = lower value",0.711 (active)
same,normalized growth,"locus YIL066C, strain RNR3, stronger effect = lower value",0.921 (inactive)
same,normalized growth,"locus YIL073C, strain SPO22, stronger effect = lower value",0.598 (active)
same,normalized growth,"locus YIL125W, strain kgd1, stronger effect = lower value",0.774 (active)
same,normalized growth,"locus YIR030C, strain dcg1, stronger effect = lower value",0.826 (active)
same,normalized growth,"locus YJL092W, strain hpr5, stronger effect = lower value",0.22 (active)
same,normalized growth,"locus YJL095W, strain BCK1 (second series), stronger effect = lower value",0.855 (active)
same,normalized growth,"locus YJL095W, strain BCK1, stronger effect = lower value",0.751 (active) and 0.84 (active)
same,normalized growth,"locus YJL115W, strain asf1, stronger effect = lower value",0.132 (active)
same,normalized growth,"locus YJL129C, strain trk1, stronger effect = lower value",0.537 (active)
same,normalized growth,"locus YJL134W, strain LCB3, stronger effect = lower value",0.997 (inactive)
same,normalized growth,"locus YJL154C, strain vps35, stronger effect = lower value",0.811 (active)
same,normalized growth,"locus YJL164C, strain tpk1, stronger effect = lower value",0.634 (active)
same,normalized growth,"locus YJL166W, strain qcr8, stronger effect = lower value",0.748 (active)
same,normalized growth,"locus YJL168C, strain set2, stronger effect = lower value",0.961 (inactive)
same,normalized growth,"locus YJL187C, strain SWE1 (second series), stronger effect = lower value",0.848 (active)
same,normalized growth,"locus YJL187C, strain SWE1, stronger effect = lower value",0.876 (active)
same,normalized growth,"locus YJR043C, strain POL32, stronger effect = lower value",0.561 (active)
